The source of these data is the supplement of paper PMC11482750.

± gives the standard deviation of the averaged measurements.

Compound in the assay: C=CCN=C=S [allyl isothiocyanate]
As to the kind of experiment: control-subtracted net OSN firing rate; higher = stronger neuronal activation. As to conditions: odorant dilution (vol/vol): 1/100. Summed up: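 Fed female flies 1–5 days old, Scaptomyza species or D. melanogaster wild-type, mutant or at1 empty-neuron lines expressing Or42a homologs, were used for single sensillum recordings from palp or antennal olfactory sensory neurons. Each odorant, at 1:100 vol/vol in mineral oil or dimethyl sulfoxide with 20 μl applied to filter paper, was given as a 1 s pulse into a 16 ml/min filtered air stream. Spike counts over 0.5 s from 0.2 s after onset were background-subtracted, doubled and solvent-corrected, then averaged across replicates.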
With Canton-S (D. melanogaster) ab8b, the “control-subtracted net OSN firing rate” value was 45.4 ± 36 spikes/s.

In the case of Canton-S (D. melanogaster) ab8a, the “control-subtracted net OSN firing rate” value turned out to be 31.1 ± 18 spikes/s.

Canton-S (D. melanogaster) ab4a: the “control-subtracted net OSN firing rate” value worked out at 83.1 ± 18 spikes/s.

Regarding Canton-S (D. melanogaster) ab5b, the “control-subtracted net OSN firing rate” value was -3.14 ± 11 spikes/s.

Turning to Canton-S (D. melanogaster) ab3a, the “control-subtracted net OSN firing rate” value was 30 ± 16 spikes/s.

w1118 (D. melanogaster) pb1a: the “control-subtracted net OSN firing rate” value was determined as 91.3 ± 46 spikes/s.

For the target Canton-S (D. melanogaster) ab4b, the “control-subtracted net OSN firing rate” value was -2.57 ± 3.2 spikes/s.

Consider Canton-S (D. melanogaster) ai3b, for which the “control-subtracted net OSN firing rate” value amounted to 3.67 ± 7.3 spikes/s.

As for Canton-S (D. melanogaster) ab2b, the “control-subtracted net OSN firing rate” value is -6 ± 4 spikes/s.

For Canton-S (D. melanogaster) ab3b, the “control-subtracted net OSN firing rate” value was -4.33 ± 7.5 spikes/s.

Turning to Canton-S (D. melanogaster) ab6a, the “control-subtracted net OSN firing rate” value came to 2.67 ± 5.9 spikes/s.

In the case of Canton-S (D. melanogaster) at4b, the “control-subtracted net OSN firing rate” value is -3 ± 6.5 spikes/s.

Take Canton-S (D. melanogaster) ai2b: the “control-subtracted net OSN firing rate” value is -1.14 ± 4.3 spikes/s.

In the case of Canton-S (D. melanogaster) ab7b, the “control-subtracted net OSN firing rate” value was -5.14 ± 9.4 spikes/s.

As to Canton-S (D. melanogaster) ab1b, the “control-subtracted net OSN firing rate” value turned out to be 15.3 ± 20 spikes/s.

Take Canton-S (D. melanogaster) ab5a: the “control-subtracted net OSN firing rate” value is -2 ± 7.1 spikes/s.

Take Canton-S (D. melanogaster) ab6b: the “control-subtracted net OSN firing rate” value is -5.33 ± 19 spikes/s.

As for Canton-S (D. melanogaster) ab1d, the “control-subtracted net OSN firing rate” value is -4.33 ± 9.1 spikes/s.

Consider Canton-S (D. melanogaster) ai2a, for which the “control-subtracted net OSN firing rate” value was 4 ± 7.8 spikes/s.

Turning to Canton-S (D. melanogaster) ab2a, the “control-subtracted net OSN firing rate” value was -1.33 ± 2.4 spikes/s.

In the case of Canton-S (D. melanogaster) ai3c, the “control-subtracted net OSN firing rate” value stood at 6 ± 13 spikes/s.

With Canton-S (D. melanogaster) ai3a, the “control-subtracted net OSN firing rate” value came out at 0.667 ± 6 spikes/s.

Canton-S (D. melanogaster) ab9b: the “control-subtracted net OSN firing rate” value turned out to be 2.33 ± 17 spikes/s.

For Canton-S (D. melanogaster) ab1a, the “control-subtracted net OSN firing rate” value was -3.67 ± 15 spikes/s.

Take Canton-S (D. melanogaster) ab7a: the “control-subtracted net OSN firing rate” value is -8.86 ± 13 spikes/s.

On to Canton-S (D. melanogaster) at1, for which the “control-subtracted net OSN firing rate” value is -0.286 ± 14 spikes/s.

On to Canton-S (D. melanogaster) ab10a, for which the “control-subtracted net OSN firing rate” value worked out at 8.8 ± 6.8 spikes/s.

Consider Canton-S (D. melanogaster) ab1c, for which the “control-subtracted net OSN firing rate” value was -3.33 ± 11 spikes/s.

On to Canton-S (D. melanogaster) at4c, for which the “control-subtracted net OSN firing rate” value came out at 1.33 ± 4.7 spikes/s.

Consider Canton-S (D. melanogaster) ab10b, for which the “control-subtracted net OSN firing rate” value stood at 0.4 ± 5.7 spikes/s.

On to Canton-S (D. melanogaster) at4a, for which the “control-subtracted net OSN firing rate” value was -3 ± 7.5 spikes/s.

Regarding Or42a- (D. melanogaster) pb1a, the “control-subtracted net OSN firing rate” value is -2.5 ± 4 spikes/s.

Canton-S (D. melanogaster) ab9a: the “control-subtracted net OSN firing rate” value is 41 ± 45 spikes/s.

For TrpA1- (D. melanogaster) pb1a, the “control-subtracted net OSN firing rate” value stood at 152 ± 22 spikes/s.
